Measured values from PubChem BioAssay (NCI).
The panel holds about 83,000 compounds, 20% with a hit somewhere; the sample as a whole holds those more often.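 For each line, cells grew in 96-well plates with the test compound present at a single concentration for 48 hours.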 A number with no mark means an inactive call. Active and inactive are the calls of the source. How the source made its calls: active means growth percent below 10; inactive means the rest.

Assays:
Test in all cases: NCI-60 one-dose screen, 48 h (100 = growth as untreated, 0 = no growth, -100 = all killed)
Details in all cases: 10 µM unless noted
EKVX NSCLC = test system: EKVX NSCLC
SN12C renal = test system: SN12C renal
UO-31 renal = test system: UO-31 renal
TK-10 renal = test system: TK-10 renal
ACHN renal = test system: ACHN renal
CAKI-1 renal = test system: CAKI-1 renal
A498 renal = test system: A498 renal
CCRF-CEM leukemia = test system: CCRF-CEM leukemia
MOLT-4 leukemia = test system: MOLT-4 leukemia
SR leukemia = test system: SR leukemia

SMILES	growth (EKVX NSCLC)	growth (SN12C renal)	growth (UO-31 renal)	growth (TK-10 renal)	growth (ACHN renal)	growth (CAKI-1 renal)	growth (A498 renal)	growth (CCRF-CEM leukemia)	growth (MOLT-4 leukemia)	growth (SR leukemia)
CN1C(=O)N(C)C2(c3ccccc3)OC(=S)NC12c1ccccc1 (centres undefined)	90.8%	107%	89%	102%	95.7%	84.7%	105%	114%	103%	105%
O=c1oc2ccc(F)cc2c(=O)n1-c1ccc(F)cc1F	93.5%	24.9%	26%	10.4%	36.3%	16.4%	-30.5% (active)	35.9%	22.3%	
O=c1c2cc(F)ccc2sc2c(NCCCNCCO)nc3ccc(Cl)cc3c12	88.8%	67.4%	58.5%	77.1%	60.8%	27.8%	60.7%	13.7%	18.7%	
COc1cc(/C=C/C(=O)N2c3ccccc3CC2C)c(OC)c2c1OCO2 (centres undefined)	87.7%	97.1%	77.9%	96%	95.7%	101%	69.1%	94.6%	84.6%	102%
Fc1ccc(Oc2ccc(Nc3ncnc4onc(-c5ccccc5)c34)cc2)cc1	98.9%	84.1%	52.3%	102%	99.8%	93.5%	67%	62.9%	88.7%	102%
CCC(C)(C)C(=O)O[C@H]1C[C@@H](C)C=C2C=C[C@H](C)[C@H](CC[C@@H]3CC=CC(=O)O3)[C@H]21	107%	62.8%	76%	109%	70.9%	84.5%	107%	3.21% (active)	1.21% (active)	7.49% (active)
O=C(/C=C/c1ccc(Cl)cc1)c1ccc(Nc2nc(NCCO)nc(Nc3ccc(Cl)cc3)n2)cc1	59.1%	83.1%	57.3%	94.2%	57.2%	67.3%	79.5%	47.2%	46.1%	23.2%
CCOC(=O)C1=C(C)c2ccc(OC)c(OC)c2C1	98.8%	108%	95.5%	87.2%	103%	100%	96.3%	93%	87.7%	73.4%
O=C(Nc1ccc(Cl)cc1)c1cc2ccccc2cc1OP(=O)(O)O	24.8%	41.4%	2.13% (active)	18.7%	17.2%	-8.12% (active)	28.7%	18.2%	38.9%	53.9%
C#CCn1cc(C=C2C(=O)N(C)C(=O)N(C)C2=O)c2cc(Cl)ccc21	98.1%	101%	80.1%	106%	99.4%	91.7%	70%	105%	105%	
CNC(=O)c1cc(Oc2ccc(CC(=O)Nc3cc(C(C)(C)C)cn3C)cc2)ccn1	75.6%	68.5%	87.4%	108%	66.7%	56%	53.9%	74%	69.6%	75.5%
O=C(COc1cc(O)c2c(=O)cc(-c3ccccc3)oc2c1)Nc1ccccc1	103%	89.9%	80.2%	103%	57.9%	77.9%	98.8%	94.4%	91.1%	
O=C(/C=C/c1ccc(C(F)(F)F)cc1)c1ccc(Nc2nc(NCCO)nc(N3CCOCC3)n2)cc1	65.4%	71.5%	48%	81.8%	36.5%	53.1%	98%	10.3%	5.76% (active)	19%
CCOC(=O)c1sc(-c2ccc(OS(=O)(=O)c3ccccc3[N+](=O)[O-])c(C=O)c2)nc1C	92.3%	3.63% (active)	57.1%	85.5%	101%	38.8%	-84.6% (active)	12.1%	9.88% (active)	9.06% (active)
O=c1oc2ccc(Br)cc2c(=O)n1-c1ccc(Cl)cc1F	9.06% (active)	1.42% (active)	7.61% (active)	7.09% (active)	2.66% (active)	-18.1% (active)	-69.8% (active)	6.89% (active)	-8.39% (active)	
COc1ccc(Cn2cc(Cn3cc(C=C4C(=O)NC(=O)NC4=O)c4ccccc43)nn2)cc1	99.4%	85.8%	56.3%	83.7%	91.4%	70.1%	22.2%	85%	75.3%	
COc1cc2nc(NC3CCCC3)nc(NC3CCN(C(C)C)CC3)c2cc1OC	81.6%	97.3%	79.5%	71.7%	86.9%	98.2%	97.4%	66.4%	54.1%	-1.77% (active)
O=S1(=O)N(Cc2ccccc2)[C@@H](Cc2ccccc2)[C@H](O)[C@H](O)[C@H](Cc2ccccc2)N1Cc1ccccc1	-1.3% (active)	5.15% (active)	0% (active)	60.4%	-7.05% (active)	-19.1% (active)	18.5%	7.73% (active)	5.65% (active)	4.45% (active)
COc1cc2c(cc1OC)C(=O)C(CC1CCN(C(=O)Nc3ccc(C)cc3)CC1)C2 (centres undefined)	90.9%	92.5%	60.4%	116%	93.6%	83.7%	69.4%	97.8%	102%	112%
Cn1nc(C(F)(F)F)c(-c2ccc(Cl)c(C(F)(F)F)c2)c1-c1ccc(OCc2ccc(Cl)cc2)cc1O	12.8%	6.24% (active)	-6.34% (active)	0.361% (active)	5.21% (active)	19.8%	5.29% (active)	9.89% (active)	12.3%	25.1%
COC(=O)/C(CCC=C(C)C)=C1\[C@@H](OC(C)=O)C[C@@]2(C)[C@H]1C[C@@H](O)[C@H]1[C@@]3(C)CC[C@H](NCCCNCCCCNCCCN)[C@@H](C)[C@@H]3CC[C@@]12C	66.2%	38.2%	51.7%	69.4%	42.4%	61.9%	69.1%	70.6%	65.4%	42.3%
NCCOc1ncccc1/C=C1\c2ccccc2-c2ccc(F)cc21	51.9%	2.42% (active)	-17.5% (active)	22.4%	-20.8% (active)	12.8%	18.9%	6.8% (active)	2.25% (active)	9% (active)
COc1cc2nc(-c3cccc4cccnc34)nc(NC3CCN(Cc4ccccc4)CC3)c2cc1OC	-66.2% (active)	-82.4% (active)	-83% (active)	-88.7% (active)	-94.5% (active)	-88.3% (active)	-72.2% (active)	-30.1% (active)	-32.4% (active)	-7.18% (active)
O=C(CN1C(=O)/C(=C\c2ccc(Cl)cc2)SC1=S)Nc1ncc(Cc2ccc(Cl)cc2)s1	96.5%	104%	80.8%	111%	103%	88.1%	115%	106%	106%	116%
Brc1ccc(Oc2ccc(Nc3ncnc4onc(-c5ccccc5)c34)cc2)cc1	105%	94.8%	73%	110%	105%	91.8%	82.4%	97.3%	94%	94.2%
C[C@@H](C(=O)NCCCC#Cc1cnc(Nc2ccc(C#N)cc2)nc1NC1CC1)N(C)C(=O)/C=C/CN(C)C	33.5%	35.9%	28.6%	63%	14.3%	60.1%	-5.21% (active)	13.8%	7.9% (active)	9.79% (active)
